Test results taken from the supplement of paper PMC11732987, “Enantioselective OTUD7B fragment discovery through chemoproteomics screening and high-throughput optimisation” (Communications Chemistry, 2025).

What was measured:
Assay in all cases: log2 ratio of Biotin-Ahx-Ub-VS probe labelling (fragment/DMSO); higher = less target engagement (more negative = stronger competition), active = hit call of the paper (q ≤ 0.05, log2 ratio ≤ -1)
Conditions in all cases: compound concentration: 200 uM; treatment time: 3 h
[1] = biological target: USP34 (UniProt Q70CQ2)
Sequence of USP34 (Q70CQ2 whole entry, the tested form may be a part): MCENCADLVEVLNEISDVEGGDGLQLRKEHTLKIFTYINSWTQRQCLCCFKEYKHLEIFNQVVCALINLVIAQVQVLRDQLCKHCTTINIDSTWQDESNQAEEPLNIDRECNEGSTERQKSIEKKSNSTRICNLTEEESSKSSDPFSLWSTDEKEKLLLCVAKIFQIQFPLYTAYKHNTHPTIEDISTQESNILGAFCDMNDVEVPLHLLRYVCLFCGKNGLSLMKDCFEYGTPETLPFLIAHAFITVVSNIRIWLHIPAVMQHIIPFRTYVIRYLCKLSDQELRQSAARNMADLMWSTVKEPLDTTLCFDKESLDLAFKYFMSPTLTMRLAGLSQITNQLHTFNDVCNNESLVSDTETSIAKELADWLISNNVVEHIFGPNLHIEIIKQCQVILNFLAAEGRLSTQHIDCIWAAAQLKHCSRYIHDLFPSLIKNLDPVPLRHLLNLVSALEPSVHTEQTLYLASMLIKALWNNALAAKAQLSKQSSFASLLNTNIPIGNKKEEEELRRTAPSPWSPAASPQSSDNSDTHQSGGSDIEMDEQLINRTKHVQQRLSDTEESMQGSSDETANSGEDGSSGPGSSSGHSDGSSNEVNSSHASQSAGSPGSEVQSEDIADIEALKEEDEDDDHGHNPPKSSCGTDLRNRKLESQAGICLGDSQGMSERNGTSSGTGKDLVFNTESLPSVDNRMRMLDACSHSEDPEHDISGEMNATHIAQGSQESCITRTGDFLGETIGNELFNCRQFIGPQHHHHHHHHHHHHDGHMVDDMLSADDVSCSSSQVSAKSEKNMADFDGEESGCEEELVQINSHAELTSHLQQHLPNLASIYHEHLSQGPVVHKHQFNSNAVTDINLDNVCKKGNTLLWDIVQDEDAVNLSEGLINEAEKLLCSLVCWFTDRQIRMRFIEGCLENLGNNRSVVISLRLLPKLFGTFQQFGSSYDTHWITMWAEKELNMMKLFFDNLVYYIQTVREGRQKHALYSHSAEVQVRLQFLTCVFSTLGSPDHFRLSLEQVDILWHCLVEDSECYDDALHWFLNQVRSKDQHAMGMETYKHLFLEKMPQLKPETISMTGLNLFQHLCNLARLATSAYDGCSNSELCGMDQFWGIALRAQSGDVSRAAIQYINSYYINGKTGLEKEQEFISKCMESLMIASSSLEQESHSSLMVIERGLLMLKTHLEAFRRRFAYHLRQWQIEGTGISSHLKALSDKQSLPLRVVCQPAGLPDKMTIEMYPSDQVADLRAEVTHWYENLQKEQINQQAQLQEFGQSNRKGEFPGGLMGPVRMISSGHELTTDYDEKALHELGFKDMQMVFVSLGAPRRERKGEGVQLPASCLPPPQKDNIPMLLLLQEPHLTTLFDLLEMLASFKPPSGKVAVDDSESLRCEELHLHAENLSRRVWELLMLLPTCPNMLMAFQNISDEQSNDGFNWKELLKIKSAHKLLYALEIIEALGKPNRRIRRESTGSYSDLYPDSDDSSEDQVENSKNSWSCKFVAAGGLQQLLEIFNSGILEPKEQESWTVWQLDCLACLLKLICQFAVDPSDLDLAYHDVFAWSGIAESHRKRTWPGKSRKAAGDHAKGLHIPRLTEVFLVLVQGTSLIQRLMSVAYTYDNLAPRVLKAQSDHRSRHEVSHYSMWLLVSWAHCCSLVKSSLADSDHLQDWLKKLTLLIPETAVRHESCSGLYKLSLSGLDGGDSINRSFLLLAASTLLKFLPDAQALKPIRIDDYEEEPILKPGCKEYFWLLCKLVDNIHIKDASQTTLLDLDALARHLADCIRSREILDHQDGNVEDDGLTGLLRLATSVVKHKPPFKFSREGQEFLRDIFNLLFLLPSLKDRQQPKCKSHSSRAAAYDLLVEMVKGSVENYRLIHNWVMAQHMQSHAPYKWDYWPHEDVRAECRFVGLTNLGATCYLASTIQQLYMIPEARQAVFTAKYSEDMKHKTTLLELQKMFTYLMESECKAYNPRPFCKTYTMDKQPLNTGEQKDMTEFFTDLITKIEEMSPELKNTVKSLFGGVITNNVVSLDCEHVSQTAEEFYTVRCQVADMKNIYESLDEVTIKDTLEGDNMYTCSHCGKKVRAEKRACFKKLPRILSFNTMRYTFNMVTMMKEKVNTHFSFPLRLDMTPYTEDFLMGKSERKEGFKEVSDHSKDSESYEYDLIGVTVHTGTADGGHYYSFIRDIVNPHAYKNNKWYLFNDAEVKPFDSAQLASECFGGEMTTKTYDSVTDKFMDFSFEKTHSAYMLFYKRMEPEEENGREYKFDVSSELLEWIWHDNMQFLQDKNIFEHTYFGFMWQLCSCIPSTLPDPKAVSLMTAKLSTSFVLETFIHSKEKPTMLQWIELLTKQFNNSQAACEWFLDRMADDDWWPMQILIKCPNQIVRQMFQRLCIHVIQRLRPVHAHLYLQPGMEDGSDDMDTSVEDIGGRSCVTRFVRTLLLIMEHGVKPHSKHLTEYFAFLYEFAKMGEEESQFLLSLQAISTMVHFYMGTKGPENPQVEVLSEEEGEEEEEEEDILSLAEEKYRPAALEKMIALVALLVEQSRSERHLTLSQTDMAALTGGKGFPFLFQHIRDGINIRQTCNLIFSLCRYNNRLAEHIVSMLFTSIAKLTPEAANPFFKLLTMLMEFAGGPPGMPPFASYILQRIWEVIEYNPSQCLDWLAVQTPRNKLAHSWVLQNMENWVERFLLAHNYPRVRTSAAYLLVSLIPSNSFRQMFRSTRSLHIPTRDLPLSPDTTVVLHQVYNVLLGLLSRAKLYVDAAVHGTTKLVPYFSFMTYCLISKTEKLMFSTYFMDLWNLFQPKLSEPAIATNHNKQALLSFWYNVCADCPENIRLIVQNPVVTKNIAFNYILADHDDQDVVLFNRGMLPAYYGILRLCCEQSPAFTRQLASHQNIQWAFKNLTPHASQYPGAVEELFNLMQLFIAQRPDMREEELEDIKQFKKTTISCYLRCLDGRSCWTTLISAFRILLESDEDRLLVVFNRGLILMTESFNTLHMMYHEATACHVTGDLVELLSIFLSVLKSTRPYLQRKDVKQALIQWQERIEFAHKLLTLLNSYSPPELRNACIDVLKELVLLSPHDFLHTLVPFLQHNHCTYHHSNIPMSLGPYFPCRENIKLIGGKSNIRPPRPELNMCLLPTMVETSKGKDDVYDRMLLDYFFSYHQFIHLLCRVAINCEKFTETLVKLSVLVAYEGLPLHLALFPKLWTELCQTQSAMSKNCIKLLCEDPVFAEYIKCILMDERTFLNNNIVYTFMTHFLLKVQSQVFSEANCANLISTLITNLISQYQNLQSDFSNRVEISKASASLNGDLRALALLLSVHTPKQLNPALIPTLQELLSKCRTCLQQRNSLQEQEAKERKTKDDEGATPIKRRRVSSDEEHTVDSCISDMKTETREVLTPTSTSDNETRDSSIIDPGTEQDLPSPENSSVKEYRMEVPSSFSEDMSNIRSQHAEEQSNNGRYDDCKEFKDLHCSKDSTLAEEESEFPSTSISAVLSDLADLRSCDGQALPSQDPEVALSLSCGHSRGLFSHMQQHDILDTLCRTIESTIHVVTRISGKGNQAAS
Procedure, shortened: (§1)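 Average log2 ratios of fragment over vehicle were obtained by unpaired t-test from global-median-normalised Spectronaut label-free quantities. Proteins with ≥2 unique peptides were included. HEK293T lysate (495 µg per sample) was treated in triplicate with fragment at 200 µM or vehicle for 3 h, then with Biotin-Ahx-Ub-VS at 0.5 µM final for 1 h, and labelled DUBs were NeutrAvidin-enriched and run by diaPASEF LC-MS/MS.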

[2] = biological target: T1, USP36 (UniProt Q9P275)
T1 sequence (whole entry): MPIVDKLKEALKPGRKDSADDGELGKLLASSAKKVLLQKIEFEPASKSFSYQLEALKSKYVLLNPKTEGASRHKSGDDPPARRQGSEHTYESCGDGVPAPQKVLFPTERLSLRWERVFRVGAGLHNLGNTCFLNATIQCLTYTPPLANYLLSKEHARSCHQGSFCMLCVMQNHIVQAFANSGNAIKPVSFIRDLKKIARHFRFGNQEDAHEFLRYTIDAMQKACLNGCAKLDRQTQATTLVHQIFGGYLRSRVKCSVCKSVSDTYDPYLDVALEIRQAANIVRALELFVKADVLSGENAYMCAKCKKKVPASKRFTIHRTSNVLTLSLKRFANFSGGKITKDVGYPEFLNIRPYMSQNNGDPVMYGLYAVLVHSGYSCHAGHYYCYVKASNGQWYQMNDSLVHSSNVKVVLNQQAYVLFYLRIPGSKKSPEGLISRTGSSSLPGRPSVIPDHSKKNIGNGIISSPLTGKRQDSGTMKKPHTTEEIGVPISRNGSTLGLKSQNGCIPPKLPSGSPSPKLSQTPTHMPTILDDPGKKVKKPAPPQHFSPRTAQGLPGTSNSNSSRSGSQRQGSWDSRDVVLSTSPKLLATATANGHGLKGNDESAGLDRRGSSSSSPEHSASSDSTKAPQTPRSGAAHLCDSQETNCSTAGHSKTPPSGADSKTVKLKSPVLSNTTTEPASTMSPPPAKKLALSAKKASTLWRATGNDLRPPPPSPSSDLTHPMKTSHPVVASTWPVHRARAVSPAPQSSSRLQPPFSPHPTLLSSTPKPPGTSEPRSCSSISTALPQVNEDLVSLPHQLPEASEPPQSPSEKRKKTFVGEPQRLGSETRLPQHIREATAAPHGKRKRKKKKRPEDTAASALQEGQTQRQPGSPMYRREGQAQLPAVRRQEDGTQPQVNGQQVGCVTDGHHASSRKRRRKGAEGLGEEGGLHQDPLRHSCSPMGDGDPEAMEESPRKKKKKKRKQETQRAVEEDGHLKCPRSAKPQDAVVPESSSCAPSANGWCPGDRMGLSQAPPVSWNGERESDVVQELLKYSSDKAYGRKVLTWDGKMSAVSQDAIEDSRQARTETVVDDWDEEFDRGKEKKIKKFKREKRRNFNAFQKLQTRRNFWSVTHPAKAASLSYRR
Procedure, shortened: as §1

[3] = biological target: T2, USP38 (UniProt Q8NB14)
T2 sequence (whole entry): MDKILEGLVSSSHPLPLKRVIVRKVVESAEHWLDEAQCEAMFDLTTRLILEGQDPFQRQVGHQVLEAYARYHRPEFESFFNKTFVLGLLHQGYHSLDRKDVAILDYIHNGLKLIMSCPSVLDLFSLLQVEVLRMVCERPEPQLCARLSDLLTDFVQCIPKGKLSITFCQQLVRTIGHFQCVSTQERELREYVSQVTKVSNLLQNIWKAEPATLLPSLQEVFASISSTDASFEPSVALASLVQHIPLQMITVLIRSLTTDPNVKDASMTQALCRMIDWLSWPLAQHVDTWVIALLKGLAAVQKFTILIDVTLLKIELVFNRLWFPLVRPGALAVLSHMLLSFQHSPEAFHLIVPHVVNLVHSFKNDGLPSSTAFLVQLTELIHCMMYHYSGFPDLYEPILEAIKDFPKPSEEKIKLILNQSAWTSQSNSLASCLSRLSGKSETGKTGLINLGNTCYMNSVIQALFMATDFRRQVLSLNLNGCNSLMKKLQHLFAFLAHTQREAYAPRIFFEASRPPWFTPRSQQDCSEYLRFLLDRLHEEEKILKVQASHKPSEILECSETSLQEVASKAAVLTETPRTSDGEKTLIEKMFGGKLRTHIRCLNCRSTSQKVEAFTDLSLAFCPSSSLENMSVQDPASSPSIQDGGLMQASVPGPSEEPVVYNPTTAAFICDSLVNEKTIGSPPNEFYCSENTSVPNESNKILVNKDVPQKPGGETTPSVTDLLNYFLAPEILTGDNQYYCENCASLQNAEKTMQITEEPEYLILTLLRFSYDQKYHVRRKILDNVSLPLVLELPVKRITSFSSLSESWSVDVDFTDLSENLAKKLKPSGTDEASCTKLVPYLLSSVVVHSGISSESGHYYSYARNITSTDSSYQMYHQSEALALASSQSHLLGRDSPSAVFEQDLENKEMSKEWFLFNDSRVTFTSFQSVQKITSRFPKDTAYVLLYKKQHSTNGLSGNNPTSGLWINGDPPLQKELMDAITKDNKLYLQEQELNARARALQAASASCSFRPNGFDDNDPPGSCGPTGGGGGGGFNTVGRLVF
Procedure, shortened: as §1

[4] = biological target: T3, USP39 (UniProt Q53GS9)
T3 sequence (whole entry): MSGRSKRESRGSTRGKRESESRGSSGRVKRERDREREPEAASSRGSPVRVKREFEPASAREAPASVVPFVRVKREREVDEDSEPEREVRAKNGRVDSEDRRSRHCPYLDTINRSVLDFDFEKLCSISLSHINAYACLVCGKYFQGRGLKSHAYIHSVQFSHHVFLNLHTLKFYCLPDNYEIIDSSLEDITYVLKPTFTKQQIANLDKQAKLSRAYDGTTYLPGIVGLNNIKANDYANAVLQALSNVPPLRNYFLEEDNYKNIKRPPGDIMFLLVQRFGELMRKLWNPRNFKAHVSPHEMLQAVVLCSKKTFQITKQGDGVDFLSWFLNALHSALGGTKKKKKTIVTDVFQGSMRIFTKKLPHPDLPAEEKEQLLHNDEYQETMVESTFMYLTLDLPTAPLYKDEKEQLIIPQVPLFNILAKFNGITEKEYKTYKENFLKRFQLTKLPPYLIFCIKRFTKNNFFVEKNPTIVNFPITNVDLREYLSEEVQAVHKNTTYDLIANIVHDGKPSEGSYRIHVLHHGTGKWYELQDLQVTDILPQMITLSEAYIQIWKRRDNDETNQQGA
Procedure, shortened: as §1

[5] = biological target: T4, USP4 (UniProt Q13107)
T4 sequence (whole entry): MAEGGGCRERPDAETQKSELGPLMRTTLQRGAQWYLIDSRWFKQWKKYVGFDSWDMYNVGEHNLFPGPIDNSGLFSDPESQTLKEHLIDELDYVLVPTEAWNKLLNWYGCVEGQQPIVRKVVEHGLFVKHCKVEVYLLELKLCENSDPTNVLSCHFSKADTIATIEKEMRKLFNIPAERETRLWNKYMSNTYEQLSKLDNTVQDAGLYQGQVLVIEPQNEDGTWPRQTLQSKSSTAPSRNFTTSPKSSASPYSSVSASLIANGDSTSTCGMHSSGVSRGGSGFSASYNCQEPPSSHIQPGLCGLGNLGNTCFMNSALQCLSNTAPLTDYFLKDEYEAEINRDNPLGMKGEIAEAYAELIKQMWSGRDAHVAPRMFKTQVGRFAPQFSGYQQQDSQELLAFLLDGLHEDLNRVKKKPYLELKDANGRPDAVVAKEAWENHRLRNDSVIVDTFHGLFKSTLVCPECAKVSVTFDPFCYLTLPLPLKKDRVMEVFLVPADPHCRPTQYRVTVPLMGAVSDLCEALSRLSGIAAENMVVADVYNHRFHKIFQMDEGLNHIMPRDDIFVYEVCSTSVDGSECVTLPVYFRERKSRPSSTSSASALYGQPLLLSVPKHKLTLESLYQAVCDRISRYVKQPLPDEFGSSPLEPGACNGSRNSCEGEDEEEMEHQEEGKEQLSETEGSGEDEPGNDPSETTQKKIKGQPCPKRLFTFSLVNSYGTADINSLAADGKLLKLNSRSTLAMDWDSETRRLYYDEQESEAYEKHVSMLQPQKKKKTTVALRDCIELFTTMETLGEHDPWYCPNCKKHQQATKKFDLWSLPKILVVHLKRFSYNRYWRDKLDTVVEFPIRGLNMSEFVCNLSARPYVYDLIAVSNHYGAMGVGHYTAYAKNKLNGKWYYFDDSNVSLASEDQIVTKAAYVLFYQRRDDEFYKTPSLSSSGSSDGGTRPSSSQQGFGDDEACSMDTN
Procedure, shortened: as §1

Measured: log2 ratio of Biotin-Ahx-Ub-VS probe labelling

O=C(CCl)N1c2ccccc2NC(=O)C12CCCC2
inactive: [1] -0.193 | [2] 0.111 | [3] 0.18 | [4] 0.678 | [5] -0.0657
